PostGolgi yeast: phenotypic screen on post-Golgi transport, primary screen; post-Golgi transport phenotypic cell assay; inhibition, % at 10 µM; hit rate 0.9% among 98,000; AID 739, 2007;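 note: yeast cells grown in 1536-well plates; yeast grown about 18 h at 30C before absorbance read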
CYP2C19 act: human CYP2C19 activators, primary screen, biochemical, luminescence; Cytochrome P450 2C19 (Homo sapiens), P33261; recombinant CYP2C19, luciferin-H EGE luminescence; active compounds read high; 0 = fully inhibited enzyme, 1 = untreated enzyme; activation factor at 5 µM; 96,000 tested, under 10 active; AID 1025, 2008;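 active = activation factor of at least 2 at 5 µM in the primary screen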;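 note: 0 = wells with 2.5 mM tranylcypromine and 1 = vehicle-only wells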
CYP2C19 inhib: blockers of cytochrome P450 2C19 activity – biochemical, luminescence, ADME assay, primary screen; P33261; CYP2C19 Supersomes, luciferin-H EGE luminescence, 30 min; inhibition, % at 5 µM; hit rate 21% among 96,000;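 active = CYP2C19 inhibition above a set limit at 5 µM in the primary screen, cut at about 50% in these data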;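 note: plate controls were negative control wells for no effect and 2.5 mM tranylcypromine positive control for full effect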
CYP2C9 inh: blockers of cytochrome P450 2C9 activity – biochemical, luminescence, ADME assay, primary screen. CYP2C9 Supersomes, luciferin-H conversion. inhibition, % at 5 µM. hit rate 20% among 96,000;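 active = blocking of liver enzyme CYP2C9 beyond about 50% at 5 µM, limit read from the data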
Target sequence (P11712 whole entry, looked up): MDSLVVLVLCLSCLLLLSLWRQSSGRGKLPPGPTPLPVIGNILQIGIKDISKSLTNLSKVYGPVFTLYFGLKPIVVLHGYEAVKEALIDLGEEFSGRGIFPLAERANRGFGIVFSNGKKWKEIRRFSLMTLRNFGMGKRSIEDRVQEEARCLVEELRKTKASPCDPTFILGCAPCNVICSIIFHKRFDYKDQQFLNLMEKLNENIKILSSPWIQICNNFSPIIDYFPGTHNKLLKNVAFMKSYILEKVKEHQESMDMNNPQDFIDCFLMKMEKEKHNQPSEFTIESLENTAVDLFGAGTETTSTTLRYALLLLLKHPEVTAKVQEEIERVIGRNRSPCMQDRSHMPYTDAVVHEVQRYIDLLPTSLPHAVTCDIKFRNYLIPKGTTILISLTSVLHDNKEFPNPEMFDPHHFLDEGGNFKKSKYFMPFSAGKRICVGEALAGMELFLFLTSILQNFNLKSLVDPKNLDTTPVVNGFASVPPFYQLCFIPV
PostGolgi ctrl: growth inhibition of yeast control strain, primary screen, counter-screen for post-Golgi transport modulator project; efflux-deficient yeast background strain, growth absorbance A615, 16 h; hit rate 5% among 98,000; inhibition, % at 10 µM
CYP2C9 activ: human CYP2C9 activators, primary screen, biochemical, luminescence; Cytochrome P450 2C9 (Homo sapiens), P11712; activation factor at 5 µM; AID 1024, 2008; recombinant CYP2C9, luciferin-H conversion; active compounds read high; factor 1 = untreated enzyme, 0 = blocked; hit rate 1.4% among 96,000;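 active = activation factor of 2 or more for CYP2C9 at a 5 µM dose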;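 note: 0 = sulfaphenazole-blocked wells and 1 = vehicle-only wells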
Starred values were filed as active, the others as inactive; . = no result given. Sampled rows, rich in hits. Any-hit rate of the full collection: about 32%. Cut-off read from the data, not from the text of the source, unless noted: active = inhibition above about 30%; inactive = the rest.

SMILES	PostGolgi yeast	CYP2C19 act	CYP2C19 inhib	CYP2C9 inh	PostGolgi ctrl	CYP2C9 activ
Cc1ccccc1C(=O)NC(C)C(c1cccs1)N1CCOCC1 (stereo unspecified)	-5.7	0.7	31.1	17.4	-8.6	0.8
N#Cc1ccsc1NC(=O)CSc1nnc(-c2ccccc2)o1	-1.4	0.7	27.8	84.9*	-0.3	0.2
CCCCCCc1cc2cc(-c3nnc(-c4ccccc4O)o3)c(=O)oc2cc1O	10.2	0.9	14.1	89.8*	0.3	0.1
COc1cc(OC)c(OC)cc1/C=N/NC(=S)NCC1CCCO1 (stereo unspecified)	-10.7	1	4.7	65.2*	1.8	0.3
O=C(Oc1cccc(Nc2ncnc3ccccc23)c1)c1ccccc1Cl	-1.3	0.9	13.9	57.2*	69.4*	0.4
COc1cccc(-c2nc(N3CCC(C)CC3)c3ccccc3n2)c1O	0.3	1	2.2	41.9	72.1*	0.6
COc1ccc(Cl)cc1N1C(=O)C2CCCN2C1c1cccc(F)c1 (stereo unspecified)	-16.3	0.5	53.6*	-37.0	5.3	1.4
O=C(CCn1c(=O)oc2ccccc21)N1CCN(C(c2ccccc2)c2ccccc2)CC1	5.2	1	3.6	66.2*	36.5*	0.3
O=c1[nH]c2ccccc2n1CCCSCCCn1c(=O)[nH]c2ccccc21	.	0.8	15.9	88.4*	.	0.1
Cc1ccc(S(=O)(=O)NCCC(=O)O)cc1	-2.3	1	2.3	-20.6	-1.4	1.2
COc1cccc(C(=O)Nc2ccc(NC(C)=O)cc2)c1	-6.6	0.7	27.3	12.2	-0.6	0.9
CC(C)(C)n1ncc2c(=O)n(Cc3c(F)cccc3Cl)cnc21	-1.8	0.1	86.9*	31.9	3.7	0.7
CCC(CC)C(=O)NCCc1ccc(OC)c(OC)c1	-2.0	1	4.9	-5.9	2.2	1.1
COCc1nnc(NS(=O)(=O)c2c(C)cc(C)cc2C)s1	0.0	1	4.6	84.4*	10.1	0.2
Cc1ccc(C(C)C)c(OCC(=O)N2CCOCC2)c1	3.9	0.6	36.0	-18.2	27.2	1.2
O=C(CNS(=O)(=O)c1ccc(Br)s1)Nc1ccc2c(c1)OCCO2	8.4	0.8	19.0	75.0*	-4.3	0.3
CCOC(=O)CSc1nc(N)c(C(=O)Nc2ccc(N(C)C)cc2)s1	-1.2	0.3	65.4*	47.1	-5.7	0.5
COc1ccc(CCNC(=O)c2ccncc2)cc1OC	7.7	0.4	63.5*	43.2	-1.0	0.6
CCc1cccc(CC)c1NC(=O)C1CC(=O)N(c2ccc3c(c2)OCCO3)C1 (stereo unspecified)	-0.8	0.3	74.1*	89.4*	7.0	0.1
COc1ccc(CSc2nnnn2-c2ccccc2)cc1	-2.2	0	96.4*	88.6*	13.2	0.1
CC(=O)Nn1c(-c2ccccc2)cc2ccccc21	6.5	0.8	23.9	35.8	-1.5	0.6
c1ccc(CCn2nnnc2C(c2cccs2)N2CCOCC2)cc1 (stereo unspecified)	.	0.7	27.3	-4.7	.	1
COc1cccc(-c2cnc(NCc3cc(Cl)ccc3O)n2C)c1	-7.1	0	98.6*	97.7*	71.0*	0
COc1ccc(NC(=O)CN(c2cc(C)cc(C)c2)S(=O)(=O)c2c(C)noc2C)cc1OC	-8.4	0.9	13.9	50.5*	5.8	0.5
CCn1c(C)c(CCC(=O)O)c(=O)n2nc(-c3ccccc3OC)cc12	-4.3	0.9	9.2	31.4	-11.1	0.7
SMILES	PostGolgi yeast	CYP2C19 act	CYP2C19 inhib	CYP2C9 inh	PostGolgi ctrl	CYP2C9 activ
Cc1cc(C)cc(NS(=O)(=O)c2cnc(Cl)c(Cl)c2)c1	2.4	0	100.0*	86.2*	43.5*	0.1
CCOC(=O)NC(=O)CSc1nnnn1-c1ccccc1	29.2	0.5	45.6	-94.4	0.0	1.9
CSc1ncc(Cl)c(C(=O)Nc2ccc(S(=O)(=O)N3CCOCC3)cc2)n1	5.9	1	-1.0	5.5	22.5	0.9
CCCCCCCC(=O)NNC(=O)c1ccc(F)cc1	-2.1	0.7	34.9	6.0	-1.2	0.9
O=C(CC1C(=O)NCCN1C(=O)Nc1ccccc1)Nc1cccc(C(F)(F)F)c1 (stereo unspecified)	-5.6	0.8	16.7	34.5	10.2	0.7
C=CCSc1nnnn1-c1ccc(OC)cc1	-0.5	0	98.3*	65.7*	-1.0	0.3
C=CCN1CC(c2nc3ccccc3n2Cc2cccc3ccccc23)CC1=O (stereo unspecified)	-3.8	0.7	34.9	59.6*	-2.9	0.4
CCOc1ccc(-c2nc(CSCC(=O)NC3CCCc4ccccc43)c(C)o2)cc1 (stereo unspecified)	-7.7	0.3	65.2*	36.7	16.6	0.6
CCCCN(Cc1ccccc1)S(=O)(=O)c1cc(Br)cc2c1N(C(C)=O)C(C)C2 (stereo unspecified)	9.6	0.6	38.2	95.0*	36.2*	0.1
Cc1ccc(-c2cnn(-c3cccc([N+](=O)[O-])c3)c2N)cc1	-3.7	0.6	37.9	-20.0	3.7	1.2
CCOC(=O)c1c(C)nc2c(c1-c1ccccc1)C(=O)c1ccccc1-2	1.3	0.6	40.8	27.3	35.1*	0.7
CC1(c2ccc3noc(-c4ccc(F)cc4)c3c2)OCCO1	1.9	0.3	69.1*	13.5	18.4	0.9
Cc1ccc(NC(=O)c2cc(NC(=O)C3CC=CCC3C(=O)O)ccc2N2CCOCC2)cc1 (stereo unspecified)	-11.9	1.1	-6.8	1.3	-7.5	1
Cc1c(C#N)c(N=CN(C)C)c(C(=O)c2ccccc2)n1-c1ccc(Br)cc1	-3.3	0.3	73.1*	60.9*	43.1*	0.4
COc1ccc(C)cc1-n1nnnc1SCC(=O)c1ccc2c(c1)OCCO2	-3.7	1	-2.8	-17.3	3.6	1.2
CC1(C)Cc2nc(N3CCOCC3)c(C#N)cc2CO1	3.3	0.9	11.6	3.5	8.0	1
COC(=O)COc1ccc(Oc2nc(SC)nc(N(C)C)n2)nn1	-2.3	0.7	31.4	15.0	11.1	0.8
COc1ccc(OCC(=O)N2CCN(C(=O)COc3ccc(Br)cc3)CC2)cc1	-9.6	0.4	64.5*	46.0	40.7*	0.5
CCCOc1ccc(N2C(=O)CC(N3CCN(c4nc5ccccc5s4)CC3)C2=O)cc1 (stereo unspecified)	6.7	1.2	-20.7	-15.3	-1.1	1.2
CC1CCCC(C)N1C(=O)CSc1nnc(NC(=O)Cc2cccs2)s1 (stereo unspecified)	4.4	0.8	16.3	18.9	2.5	0.8
O=C(COC(=O)CNC(=O)C1CCCCC1)Nc1ccc2ccccc2c1	5.0	0.3	69.0*	35.5	28.9	0.6
CN(C)CCOC(C1CCCCC1)C1CCCCC1	11.0	0.9	5.8	5.4	3.5	0.9
